Results from PubChem BioAssay AID686978 (National Center for Advancing Translational Sciences (NCATS), 2013).
Where “and” joins values, the source holds several entries; their conditions need not be identical. Identical values can stand only once. Screen size: about 420,000 compounds; about 64,000 (15%) were called active. Another 27% or so got no clear call; they are omitted. These entries were drawn from the full list. Values without a mark were called inactive. Calls come from the whole dose curve; as a rule, active = well fitted inhibition curve with a large enough effect; inconclusive = small, poorly fitted or top-dose-only effect; inactive = flat fitted curve, though single readings scatter.

Experiment: qHTS for Inhibitors of human tyrosyl-DNA phosphodiesterase 1 (TDP1): qHTS in cells in absence of CPT; note: nearly all actives have a fitted effect of over 55% in size
Conditions: DT40 Tdp1-/- hTDP1 cells, no CPT, ATP luminescence, 48 h; activity change, negative = growth inhibition: at 46.2 µM (top of the series)
How it was run: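 Stably hTDP1-transfected Tdp1-null chicken DT40 cells were treated with library compounds minus camptothecin and grown for at least 48 hr at 37 °C, after which cellular ATP was quantified by luminescence.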
% is set by controls: 0 for no effect and ±100 for the full control effect; potency is the fitted concentration of half-maximal effect.

In order of falling “activity change, negative = growth inhibition” value:
1. CCOc1ccc(N(CC(=O)Nc2ccccc2F)S(=O)(=O)c2c(C)[nH]c(=O)[nH]c2=O)cc1  19.9%
2. Cc1nc2ccccc2c(=O)n1NC(=O)c1ccc(Cl)c([N+](=O)[O-])c1  13.5%
3. COc1ccc(N(CC(=O)Nc2ccc(F)c(F)c2)S(=O)(=O)c2c(C)[nH]c(=O)[nH]c2=O)cc1  12.9%
4. Cc1noc(C)c1NC(=O)Nc1cccc2c1O[C@H](CN(C)S(=O)(=O)c1c(C)noc1C)[C@@H](C)CN([C@H](C)CO)C2=O  7.28%
5. Cc1ccccc1NC(=O)c1ccccc1NS(=O)(=O)c1cccc2cccnc12  3.69%
6. CCOc1ccc(N(CC(=O)NCc2ccc(OC)cc2)S(=O)(=O)c2c(C)noc2C)cc1  3.66%
7. CCOc1ccc(-n2cnc3c(=O)[nH]c(N)nc32)cc1  3.61%
8. CCc1noc(C)c1C(=O)N1CCCSC1=Nc1ccccc1OC  2.59%
9. NS(=O)(=O)c1ccc(CCNS(=O)(=O)c2cccc3cccnc23)cc1  2.4%
10. COc1ccccc1/C=C/C(=O)OCC(=O)NC1CCCCCC1  1.73%
11. C/C=C\C=C\C(=O)N1CC2(CC(c3cccc(NC(=O)/C(C)=C\C)c3)=NO2)C[C@H]1C(N)=O (stereo partly drawn)  1.29%
12. COc1ccc2c(c1)CCCO[C@]21O[C@H](CCO)C[C@H](O)[C@H]1O  -4.91%
13. Nc1nc(SC23CC4CC(CC(C4)C2)C3)ns1  -6.92%
14. COc1ccc(Oc2ncc3nc(-c4ccc(F)cc4)c(=O)n(C)c3n2)cc1  -9.75%
15. Cc1noc(C)c1C(=O)OCC(=O)N1CCN(S(=O)(=O)c2ccc3ccccc3c2)CC1  -11.1%
16. CCN(CC(=O)Nc1ccc(NC(C)=O)cc1)C(=O)C1CC(=O)N(Cc2ccc(C)cc2)C1 (stereo not drawn)  -11.4%
17. Nc1c(Cl)cc(S(N)(=O)=O)cc1S(N)(=O)=O  -12.3%
18. COc1ccc(Oc2ncc3nc(C)c(=O)n(-c4ccccc4)c3n2)cc1  -12.7%
19. Cc1ccc(S(=O)(=O)NCC(=O)Nc2ccc3c(c2)OCCO3)cc1  -13.1%
20. O=[N+]([O-])c1ccc(Sc2n[nH]c(-c3ccco3)n2)nc1  -13.6%
21. CC1(C(=O)NS(=O)(=O)c2ccccc2)CCN1C(=O)C1CCCCC1 (stereo not drawn)  -13.8%
22. C(=N/N1CCN(c2ccccc2)CC1)/c1cccs1  -14.1%
23. O=C(CSc1ncn[nH]1)Nc1nsc(-c2ccccc2)n1  -15.2%
24. CCOc1ccc(NC(=O)CCS(=O)(=O)c2cccc3nsnc23)cc1  -15.8%
25. c1csc(-c2nc(-c3ccncc3)no2)c1  -17.5%
26. CN1CCN(C(=O)c2ccc(NC(=O)c3ccc(Br)o3)cc2)CC1  -22.7%
27. Cc1nc2ccccc2c(=O)n1Cc1ccc([N+](=O)[O-])cc1  -23.4%
28. O=C(Nc1ccc(-n2cccn2)cc1)C1CCN(Cc2ccsc2)CC1  -23.5%
29. COc1cc(OC)c(NC(=O)c2ccc(Br)o2)cc1Cl  -24.3%
30. COC(=O)c1ccc(NC(=O)CN(c2ccc(C)cc2)S(=O)(=O)c2c(C)n[nH]c2C)cc1  -24.3%
31. CCC(C)Sc1nc2c(cnn2-c2ccc(F)cc2)c(=O)[nH]1 (stereo not drawn)  -24.8%
32. Cc1ccc(Oc2cnn(-c3ccccc3)c(=O)c2Br)cc1  -25.1%
33. CC(C)OCCCNc1nc2c(c(=O)n(Cc3ccccc3F)c(=O)n2C)n1C  -25.5%
34. CC(NC(=O)CN1CCN(Cc2ccc(Cl)cc2)C1=O)c1ccc2c(c1)OCCO2 (stereo not drawn)  -27.4%
35. COC(=O)Cn1c(=NC(=O)CSCC(=O)Nc2cc(C)on2)sc2ccccc21  -27.7%
36. O=C(Cn1nnc(-c2ccccc2)n1)N/N=C/c1ccc(-c2ccc(Cl)cc2)o1  -27.8%
37. COc1ccc(C/C(N)=N/OC(=O)c2ccco2)cc1OC  -29.2%
38. O=C(Nc1cccnc1)c1cc([N+](=O)[O-])ccc1Cl  -29.7%
39. CCOc1ccc(N(CC(=O)OC)S(=O)(=O)c2c(C)noc2C)cc1  -37.2%

For Cn1c(=O)c2c(nc(NCCNC(=O)c3ccco3)n2Cc2ccccc2F)n(C)c1=O, the Potency was 18.4 µM (active).
For CCN1CCN(c2c(Cl)cccc2NC(=O)c2ccc(Br)o2)CC1, the Potency was 16.4 µM (active).
In the case of O=[N+]([O-])c1ccccc1S(=O)(=O)Nc1cccc2cccnc12, the Potency is reported as 2 µM (active) and 2.59 µM (active).
In the case of CCn1c(/C=C/c2ccc([N+](=O)[O-])o2)nc2ccccc2c1=O, the Potency is reported as 2.59 µM (active).
For Cc1noc(C)c1S(=O)(=O)N(CC(=O)Nc1ccc2c(c1)OCCO2)c1ccc(C(C)C)cc1, the Potency was 14.6 µM (active).
With COc1ccc(N(CC(=O)Nc2cc(OC)ccc2OC)S(=O)(=O)c2c(C)noc2C)cc1 the Potency was 23.1 µM (active).
With CCOc1ccc(OCC)c(NC(=O)CN(c2ccc(C)cc2)S(=O)(=O)c2c(C)n[nH]c2C)c1 the Potency was 29.1 µM (active).
In the case of COc1ccc(-n2c(C)nc3c(cnn3-c3ccccc3)c2=O)cc1, the Potency is reported as 16.4 µM (active).
With COc1ccc(-n2c(C)nc3c(cnn3-c3ccc(F)cc3)c2=O)cc1 the Potency was 16.4 µM (active).
